Reference: PubChem BioAssay AID602233 (National Center for Advancing Translational Sciences (NCATS), 2012)
Among all 380,000 compounds or so, about 170 (0.045%) were called active. The call rests on the fitted dose curve; in most records, active means well fitted inhibition curve with a large enough effect; inconclusive means small, poorly fitted or top-dose-only effect; inactive means no such curve, though single readings can be large or run the other way. For the sample, actives were picked, then their nearest neighbours and some compounds at random.

target: Phosphoglycerate kinase, glycosomal (Trypanosoma brucei brucei) (UniProt P07378); test: qHTS Assay to Find Inhibitors of Phosphoglycerate Kinase; conditions: PGK/GAPDH coupled, Kinase-Glo luminescence, 60 min; series mostly up to 57.5 µM; activity change, negative = inhibition: at the top concentration; further: nearly all actives have a fitted effect of over 60% in size
Description: Several species of the Trypanosomatidae family of parasitic protozoans cause a spectrum of diseases throughout the tropical and subtropical world. Sleeping sickness, caused by two subspecies of Trypanosoma brucei, is endemic to areas of sub-Saharan Africa, while Chagas disease, a manifestation of Trypanosoma cruzi infection, is prevalent throughout Central and South America. In addition, many species of Leishmania are responsible for a range of cutaneous and visceral diseases, causing ulcers, destructive lesions and kalaazar, a lethal infection of the viscera. Collectively, these organisms infect 30 million people worldwide (~500 million live in endemic areas), and account for ~130,000 deaths annually. Given their debilitating and prevalent nature, trypanosomatid parasites impose a heavy medical, economic and social burden on entire populations, primarily in the developing world. The problem is further exacerbated by the fact that existing treatments have progressed little in the past 50 years, and current drugs show high toxicity and poor efficacy. […] Blood-stream stages of T. brucei are entirely dependent on glycolysis as a source of ATP, and the tricarboxylic acid cycle and oxidative phosphorylation are both repressed. Glycolysis in axenically cultured T. cruzi, representing the intracellular pathogenic stage, is also essential for these parasites. […] Previous studies have shown that the glycolytic enzyme, phosphoglycerate kinase (PGK), is a viable target for drugs to kill these parasites. […] NIH Molecular Libraries Probe Production Network [MLPCN] NIH Chemical Genomics Center [NCGC] MLPCN Grant: R03 MH093212 PI Name: Malcolm Walkinshaw, University of Edinburgh
3ul of substrate/PGK buffer (columns 1,2,5-48) are dispensed into Greiner white solid bottom 1536-well assay plates; columns 3-4 receive only TEA buffer as 0x PGK controls. Compounds are then transferred via Kalypsys pin tool equipped with 1536-pin array (10nl slotted pins, V&P Scientific, San Diego, CA). Following addition of compound, 1ul of GAPDH (100nM final concentration, all columns) is added to initiate the reaction (this upstream coupling enzyme is necessary for in-well production of PGK substrate, 1,3-bisphosphoglycerate (1,3-BPG), which is unstable and not commercially available). The plates are then incubated at room temperature for 60 minutes. Kinase-Glo Plus reagent is added (2ul) and plates incubated for 10 minutes, before being transferred to a ViewLux high-throughput CCD imager (PerkinElmer) wherein single end-point measurements of luminescence are acquired using a clear filter. All reagents are diluted in an assay buffer consisting of 100mM TEA (pH 7.6), 5mM MgCl2 and 0.01% Tween-20.
On the % scale 0 is the no-effect control and ±100 the full control effect.

Phosphoglycerate kinase, glycosomal (Trypanosoma brucei brucei), sequence (P07378 whole entry, looked up): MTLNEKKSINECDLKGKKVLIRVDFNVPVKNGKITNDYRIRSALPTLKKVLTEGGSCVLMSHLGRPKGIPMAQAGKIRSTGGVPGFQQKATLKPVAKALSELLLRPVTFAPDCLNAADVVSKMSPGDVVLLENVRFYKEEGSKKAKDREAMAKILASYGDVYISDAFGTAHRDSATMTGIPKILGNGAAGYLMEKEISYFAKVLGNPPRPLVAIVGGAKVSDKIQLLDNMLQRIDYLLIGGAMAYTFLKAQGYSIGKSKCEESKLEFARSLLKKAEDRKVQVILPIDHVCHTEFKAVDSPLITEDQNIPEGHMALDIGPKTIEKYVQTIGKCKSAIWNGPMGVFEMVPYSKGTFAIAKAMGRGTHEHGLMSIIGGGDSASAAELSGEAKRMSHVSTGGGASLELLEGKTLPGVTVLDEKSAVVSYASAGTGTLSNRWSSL

Activity change, negative = inhibition, inactive:
Cc1ccc(CN2C(=O)SC(Nc3ccccc3)C2=O)cc1 (configuration not stated) -1.1%
CCc1cnc2c(c1SCC(=O)N1CCC(C)CC1)c(=O)n(C)c(=O)n2C -7.57%
Cc1sc(C2C(C#N)=C(N)N(c3cccc(Cl)c3)C3=C2C(=O)CCC3)cc1CN1CCOCC1 (configuration not stated) 1.36%
Cc1oc(-c2ccccc2F)nc1CN1CCC(C(=O)NCCc2ccc(Cl)cc2)CC1 0.46%
CCOc1ccccc1CNCc1c(C(=O)O)c(C)n(Cc2ccc(C)cc2)c1C -6.39%
CC1=Nc2cc(C(=O)NCc3ccc(C)cc3)ccc2Sc2ccc(Cl)cc21 1.58%
Cc1nn(C(=O)c2c(F)cccc2F)c(C)c1S(=O)(=O)N1CCOCC1 -7.86%
Cc1oc2ccc(O)c(CN3CCC(C)CC3)c2c1C(=O)Nc1ccccc1 6.18%
Cc1ccc(CCNC(=O)c2nnc(Cc3cccc(F)c3)o2)cc1 -3.81%
Cc1c(C)n(Cc2ccc(Cl)cc2)c2ccc(C(=O)NCCc3ccc(S(N)(=O)=O)cc3)cc12 -1.01%
O=C(Cn1c(=O)n(Cc2cccs2)c(=O)c2cccnc21)Nc1ccc(F)cc1 9.96%
COc1ccc(OC)c(-c2nc(C(N)=O)c3c(n2)n(-c2ccc4c(c2)OCO4)c(=O)n3C)c1 -7.35%
COc1cc(Nc2nc(-c3ccc(OC)c(OC)c3)nc3ccccc23)cc(OC)c1 -16%
CCC(=O)N1CCc2cc(S(=O)(=O)NC(CC(C)C)C(=O)NCCc3cccc(C)c3)ccc21 (configuration not stated) 7.21%
O=C(OCc1cc(=O)n2nc(C3CC3)sc2n1)c1ccccc1Cl -8.07%
O=C(CCC(=O)N1CC2CCCN2c2ccccc21)NCc1ccccc1Cl (configuration not stated) -2.17%
Cc1ccc(O)c(NC(=O)CCS(=O)(=O)c2nc(-c3ccc4c(c3)OCO4)cc(C(F)(F)F)n2)c1 -6.86%
COc1ccc(-n2c(=O)c3sc4ccccc4c3n(CC(=O)Nc3cccc(C)c3)c2=O)cc1 3.99%
COc1ccc(OC)c2sc(N3CCN(C(=O)C4COc5ccccc5O4)CC3)nc12 (configuration not stated) 0.972%
COc1ccccc1CNC(=O)c1ccc(-n2c(C)cc3c2CCCC3)cc1 3.07%
COC(=O)c1ccccc1NC(=O)c1cc(-c2ccccc2O)no1 0.223%
CN1c2ccc(Cl)cc2-c2nc(SCC(=O)Nc3cc(F)ccc3F)ncc2S1(=O)=O -1.46%
O=C(CC1C(=O)N(c2ccccc2)C(=O)N1CCc1cccs1)Nc1ccc(F)cc1 (configuration not stated) -9.54%
CSc1ccc(NC(=O)Cn2nnnc2-c2ccccc2F)cc1 0.393%
Cc1ccc(OCCSc2nc(-c3cccs3)nc3cc(=O)[nH]n23)cc1Cl -19.6%
Cc1ccc(CNC(=O)CCNS(=O)(=O)c2ccc3c(c2)oc(=O)n3C)cc1 1.22%
Cc1ccccc1CNC(=O)C(=O)NCC(c1cccs1)S(=O)(=O)c1cccs1 (configuration not stated) 9.59%
Cc1ccccc1OCc1ccc(-c2nc(C#N)c(N3CCCCC3)o2)o1 -5.61%
CCc1ccc(NC(=O)CCCc2nnc3n(CCCOC)c(=O)c4sccc4n23)cc1 2.03%
O=C(NCc1cccnc1)C(=O)NCC(c1cccnc1)N1CCN(c2ccccc2)CC1 (configuration not stated) -9.1%
CC1=C(c2ccc(Cl)cc2)S(=O)(=O)N=C1N1CCN(c2cc(C)ccc2C)CC1 -10.5%
CCOc1ccc(-n2nc3ccc(NC(=O)c4ccc(OC)c(Cl)c4)cc3n2)cc1 9.53%
COc1ccc(NC(=O)c2ccco2)cc1NC(=O)COc1ccc(C)c(C)c1 3.35%
O=C(CSc1nc2ccccc2nc1Cc1ccccc1)N1CCCCC1 -9.31%
Cc1nn2c(=O)cc(COC(=O)c3ccccc3NC(=O)COc3ccccc3C)nc2s1 0.156%
COc1cccc(OCCn2c(-c3ccc(Br)cc3)nc3ccccc3c2=O)c1 4.47%
COc1ccc(Cc2nc3ccc(C(=O)NCc4ccc(OC)cc4OC)cc3o2)cc1 8.22%
Cc1c(C(=O)N(C)C)sc2c1c(=O)n(-c1ccc(F)cc1)c(=O)n2CC(=O)N(C)c1ccccc1 8.29%
COc1ccccc1CNC(=O)NCc1noc2ccc(C)cc12 -1.14%
CN(Cc1ccccc1)c1ncnc2onc(-c3ccc(F)cc3)c12 -9.68%
CCc1cccc(NC(=O)CN(c2ccc(C)c(C)c2)S(=O)(=O)c2ccsc2C(=O)OC)c1 -7.47%

outcome, inactive:
Cc1ccc(NC(=O)c2oc3ccccc3c2NC(=O)Cc2cccs2)cc1
O=C(c1ccc(Br)cc1)N(Cc1cccs1)c1ccc(F)cc1
Cc1cc(C)cc(NC(=O)CSc2oc(-c3ccccc3)nc2S(=O)(=O)c2ccc(Cl)cc2)c1
Cc1ccc(-n2ncc3c(NCCCn4ccnc4)ncnc32)cc1Cl
O=C(CC(c1cccs1)N1Cc2ccccc2C1=O)Nc1ccc(F)c(F)c1 (configuration not stated)
Cc1oc2ncnc(N3CCOCC3)c2c1C(=O)NCCc1ccccc1
